Test results taken from PMC4336329 (PLoS ONE, 2015).
About 14,000 (4.5%) of roughly 310,000 compounds showed an effect of 50% or more. The effect is printed as a negative number. The entries come from a sample that favours strong results as a whole.

molecular target: human ether-à-go-go-related gene (hERG) potassium channel (human, UniProt Q12809); assay: primary screen, population patch clamp on CHO cells stably expressing hERG; higher = less effect of the substance
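Note: peak tail current of the secondary pulse compared with the same well before compound.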

Sequence of human ether-à-go-go-related gene (hERG) potassium channel (Q12809 whole entry, looked up): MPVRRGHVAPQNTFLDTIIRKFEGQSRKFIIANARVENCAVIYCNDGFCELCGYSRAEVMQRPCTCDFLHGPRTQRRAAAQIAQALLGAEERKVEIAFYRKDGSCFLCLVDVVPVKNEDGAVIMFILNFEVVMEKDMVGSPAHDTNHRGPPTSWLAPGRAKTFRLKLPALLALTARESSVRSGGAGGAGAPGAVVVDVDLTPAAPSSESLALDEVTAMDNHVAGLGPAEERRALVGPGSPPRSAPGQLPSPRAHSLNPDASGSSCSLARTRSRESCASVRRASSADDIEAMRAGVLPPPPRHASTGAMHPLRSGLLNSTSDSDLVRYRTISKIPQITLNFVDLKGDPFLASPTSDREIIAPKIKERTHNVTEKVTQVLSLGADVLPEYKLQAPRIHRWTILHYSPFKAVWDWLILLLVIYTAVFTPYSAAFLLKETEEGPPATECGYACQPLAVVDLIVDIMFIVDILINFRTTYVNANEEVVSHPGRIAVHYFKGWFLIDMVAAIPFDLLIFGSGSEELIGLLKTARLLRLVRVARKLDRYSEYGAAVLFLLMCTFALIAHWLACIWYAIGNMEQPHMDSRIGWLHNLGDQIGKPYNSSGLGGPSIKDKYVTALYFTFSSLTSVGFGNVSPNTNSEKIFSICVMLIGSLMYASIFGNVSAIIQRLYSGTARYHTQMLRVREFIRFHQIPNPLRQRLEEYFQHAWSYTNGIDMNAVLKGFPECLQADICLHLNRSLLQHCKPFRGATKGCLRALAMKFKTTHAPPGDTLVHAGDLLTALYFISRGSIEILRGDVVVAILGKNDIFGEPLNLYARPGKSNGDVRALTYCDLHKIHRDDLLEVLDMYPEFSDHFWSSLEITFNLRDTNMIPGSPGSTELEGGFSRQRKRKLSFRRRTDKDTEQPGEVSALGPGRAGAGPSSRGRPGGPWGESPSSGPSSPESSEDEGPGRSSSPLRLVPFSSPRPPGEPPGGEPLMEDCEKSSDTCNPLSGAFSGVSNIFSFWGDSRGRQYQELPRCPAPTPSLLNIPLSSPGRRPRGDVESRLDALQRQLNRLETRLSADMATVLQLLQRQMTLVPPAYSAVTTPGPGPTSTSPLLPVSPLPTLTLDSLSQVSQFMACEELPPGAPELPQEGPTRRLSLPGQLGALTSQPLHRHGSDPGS

Row | SMILES | hERG current change (%, negative = inhibition) at 10uM [%]
1 | Cc1ccc2nc(SCC(=O)Nc3cccc4ccccc34)nc(=O)n2c1 | -14
2 | CC(=O)NC1C(OCc2ccccc2)OC2COC(C)(C)OC2C1O (stereo not shown) | 18.3
3 | CCCc1cc(=O)oc2cc(C)cc(OCC(=O)NCC(O)c3ccccc3)c12 (stereo not shown) | 13.5
4 | CCOc1cc2[nH]c(=S)n(CCCN(CC)CC)c(=O)c2cc1OCC | -29.6
5 | COC(=O)c1ccc(NC(=O)C23CC4CC(C2)CC(n2cnc(Cl)n2)(C4)C3)cc1 | -27.3
6 | Clc1ccc(Cn2c(-c3cccnc3Cl)nc3ccccc32)c(Cl)c1 | -22.1
7 | CC(=O)CCC(=O)N1CCCC(CNC(=O)c2ccc(-c3ccccc3)cc2)C1 (stereo not shown) | -13.8
8 | CC(C)N1CC(C(=O)O)CC1=O (stereo not shown) | 19
9 | CC(CC(=O)OCC(=O)NCc1ccc(Cl)cc1)c1ccccc1 (stereo not shown) | -7.65
10 | O=C(NCc1ccccc1)C1=C[C@@H](c2csc3ccccc23)C[C@@H](OCCCCO)O1 | -69
11 | CC1(c2nnc(Cc3ccccc3)o2)CC(c2cccc(F)c2)=NO1 (stereo not shown) | -3.35
12 | CC1CCC(C(C)C)C(OC(=O)CSc2n[nH]c(=O)[nH]c2=O)C1 (stereo not shown) | -19.9
13 | Cc1ccc(-c2cc(-c3ccc(C)cc3)[n+](C)o2)cc1.[O-][Cl+3]([O-])([O-])[O-] | -68.4
14 | Cc1cccc2c1cnn2C(=O)CCC(=O)N1CCC(C)CC1 | -14.1
15 | O=C(Cc1ccc(Br)cc1)OCC(=O)c1ccc2c(c1)OCCO2 | 13.1
16 | CC(C)=CCCC(C)NC(=O)NC1CCCCC1 (stereo not shown) | -3.64
17 | CCC1Sc2ccc(S(=O)(=O)CCC(=O)Nc3ccc(NC(C)=O)cc3)cc2NC1=O (stereo not shown) | 19
18 | CS(=O)(=O)N1CCN(c2ccccc2NC(=O)Cc2ccc(Cl)cc2)CC1 | -38.4
19 | Cn1cc(CN2CCC(C(=O)Nc3cccc(-c4cccc(F)c4)c3)CC2)cn1 | -67.4
20 | CC1=CC(C)(C)Nc2ccc(OC(=O)CCN3C(=O)c4ccccc4C3=O)cc21 | 0.14
21 | CCn1c(=O)c2ccccc2n(Cc2ccc([N+](=O)[O-])cc2)c1=O | -77
22 | O=C(NCc1ccc(Cl)s1)C1CCC(=O)N(CCc2ccccn2)C1 (stereo not shown) | -10.1

Row | SMILES | hERG current change (%, negative = inhibition) at 10uM [%]
23 | O=C(NCc1cccnc1)C(Cl)(Cl)Cl | 0.208
24 | O=C(NCC1CCCO1)c1ccc2c(=O)n(Cc3ccc(Cl)cc3)c(=S)[nH]c2c1 (stereo not shown) | 6.02
25 | C/C(=N\NC(=O)c1ccccc1O)C1CC1 | -62.2
26 | CCOc1ccc2c(=O)c(Oc3ccccc3)c(C)oc2c1 | -6.41
27 | COc1ccc(/C=N\Nc2ncc(F)c(N3CCOCC3)n2)cc1OC | -31.1
28 | Cc1ccc(SCCc2cc[n+](CC(=O)c3ccccc3)cc2)cc1 | -70.5
29 | O=C(CSc1ccc2nnc(-c3ccccn3)n2n1)Nc1ccccc1F | -14.7
30 | Cc1ccc(NC(=O)CSc2nc3ccccc3c(=O)n2CCCN2CCCCC2)cc1Cl | -73.7
31 | CCC(C)(C)n1nnnc1C(c1ccc2ncccc2c1)N1CCN(c2ccc(O)cc2)CC1 (stereo not shown) | -31.7
32 | CC(C)(C)NC(=O)COC(=O)c1ccccc1NC(=O)c1ccco1 | -7.06
33 | CCOc1ccc(NC(=O)C2CCCN(c3nn4c(=O)cc(C)nc4s3)C2)cc1 (stereo not shown) | -7.14
34 | CCOP(=O)(c1ccccc1)c1nc(-c2ccccc2Cl)oc1N1CCCCC1 (stereo not shown) | -11.4
35 | O=C(/C=C/c1cccc(Cl)c1)Nc1ccncc1 | -17.1
36 | COc1cccc(CN(C)C(=O)c2cccnc2SC)c1OC | 9.74
37 | Clc1cccc(OCCN2CCOCC2)c1.O=C(O)C(=O)O | -2.27
38 | COc1cc(CNCCN2CCOCC2)ccc1OCc1c(Cl)cccc1Cl.Cl | -50.6
39 | NC(=O)NC(=O)C(c1ccccc1)N1CCN(S(=O)(=O)Cc2ccccc2)CC1 (stereo not shown) | -18.9
40 | C/C=C(/C)C(=O)O[C@@H]1[C@H](OC(C)=O)c2c(ccc3ccc(=O)oc23)OC1(C)C | -36
41 | COc1ccc(S(=O)(=O)Nc2cccc(F)c2C)cc1C(=O)N1CCOCC1 | 6.33
42 | COC(=O)C(=Nc1ccccc1)/C(C(=O)C(=O)N(C)c1ccccc1)=C(\O)c1ccccc1 | 22.7
43 | CCCCCC1CC(CC(=O)Nc2nncs2)C(=O)O1 (stereo not shown) | -8.91
44 | CC(NCC#Cc1ccccc1)C(O)c1ccccc1.Cl (stereo not shown) | -1.67

Row | SMILES | hERG current change (%, negative = inhibition) at 10uM [%]
45 | Cc1cc(C(=O)N2CCN(Cc3ccccc3)CC2)ccc1[N+](=O)[O-] | -32
46 | COc1cc(OC)cc(C(=O)N2CCN(C3CCCCC3)CC2)c1.O=C(O)C(=O)O | -23.4
47 | Cc1onc(-c2ccccc2)c1C(=O)OCC(=O)Nc1ccc(C#N)cc1 | -27.7
48 | CC(=O)Nc1cccc(NC(=O)C(F)(F)F)c1 | 21.2
49 | COC(=O)c1[nH]c2ccccc2c1NC(=O)CN1CCN(C(=O)c2ccco2)CC1 | -32.8
50 | O=C(NC1CCOC1)c1ccc(OC2CCN(CCc3ccccc3)CC2)cc1 (stereo not shown) | -39.8
51 | O=C(NCc1nc2ccccc2[nH]1)C1=C[C@@H](c2ccccc2)C[C@@H](OCc2ccc(CO)cc2)O1 | -64.9
52 | Cn1c(N)c(C(=O)COC(=O)CCC2CCCCC2)c(=O)n(C)c1=O | -73.6
53 | O=C(NCC(=O)N1CCN(C/C=C/c2ccccc2)CC1)c1ccc(OC(F)F)cc1 | -79.5
54 | OCC1CCCN(c2nc(CN3CCCCC3)nc3scc(-c4ccccc4)c23)C1 (stereo not shown) | -63.7
55 | CC(C)(C)NC(=S)NC(=O)C12CCC3CC(CC(C3)C1)C2 | 6.45
56 | COc1ccc(F)cc1S(=O)(=O)NCC(c1ccco1)N1CCc2ccccc2C1 (stereo not shown) | -30.4
57 | Cc1ccccc1OCC(=O)OCC(=O)NCc1cccs1 | 1.72
58 | CCOc1ccccc1NC1=CC(=O)CC(c2ccccc2)C1 (stereo not shown) | -16.9
59 | COc1ccc(-c2cc(=O)oc3c(C)c(OC(C)C(=O)N4C[C@H]5C[C@@H](C4)c4cccc(=O)n4C5)ccc23)cc1 (stereo partly shown) | -47.2
60 | Cc1ccc2c(c1)cc(CN(Cc1ccc3c(c1)OCO3)C(=O)c1ccccc1)c1nnnn12 | -11.5
61 | Cc1ccc(C2=CC(c3ccccc3)n3ncnc3N2)cc1 (stereo not shown) | -15.8
62 | O=C(O)CCCC(=O)N1CCN(c2nc(-c3ccccc3)c3ccccc3n2)CC1 | 1.86
63 | COC(=O)c1ccc(NS(=O)(=O)c2cc3c4c(c2)C(C)C(=O)N4CCC3)cc1 (stereo not shown) | 2.73
64 | Cc1cccc(OCC(=O)Nc2ccc(S(=O)(=O)Nc3onc(C)c3C)cc2)c1C | 13.3
65 | O=C(Cn1c(NCCO)nc2ccccc21)NCC(F)(F)F | 10.4
66 | Cc1ccc(C)c(NS(=O)(=O)c2cc(C(=O)NCc3ccco3)ccc2C)c1 | -52.3

Row | SMILES | hERG current change (%, negative = inhibition) at 10uM [%]
67 | CCOC(=O)c1c(C)sc2c1N(C(=O)CCl)c1cc(Cl)ccc1S2 | -3.3
68 | O=C(c1ccc(Cl)cc1)C1CCCN(Cc2ccc(Oc3ncccn3)cc2)C1 (stereo not shown) | -72.9
69 | Cc1nc2ccccc2c(=O)[nH]1 | 3.94
70 | Cc1nc(CNC(=O)CC2C(=O)NCCN2Cc2cccc(Oc3ccccc3)c2)cs1 (stereo not shown) | 10.4
71 | O=[N+]([O-])c1cccc(/C=N/NC2=NCCCCC2)c1 | -83
72 | CCCc1cc2c(cc1NC(=O)c1ccccc1F)OCO2 | -11.3
73 | CCOC(=O)c1nn(-c2ccccc2F)c(-c2ccccc2)c1C(=O)c1ccccc1 | 7.34
74 | CCOC(=O)C1(Cc2cccc(OC)c2)CCCN(Cc2cc(OC)c(O)c(OC)c2)C1 (stereo not shown) | -33.7
75 | COC(=O)c1ccc(CN2CCN(Cc3ccc(F)cc3)C(CCO)C2)cc1 (stereo not shown) | 10.1
76 | CCN1CCN(C(c2cccnc2)c2cc(Cl)c3cccnc3c2O)CC1 (stereo not shown) | -72.4
77 | Cc1cc(C)cc(NC(=O)CSc2nnc(-c3ccccc3C)o2)c1 | 3.37
78 | Cl.N[C@@H]1C[C@H]1c1ccccc1 | 14
79 | COc1ccc(/C=C(\C#N)C(=O)Nc2cc(S(=O)(=O)N3CCCCC3)ccc2N2CCCCC2)cc1 | 6.92
80 | CCOC(=O)c1c(CN2CCOCC2)n(-c2ccccc2)c2ccc(O)cc12 | -69.2
81 | COc1ccc(C(CC(=O)N2CCCC(C)C2)c2c(OC)cc(OC)c3c(-c4ccccc4)cc(=O)oc23)cc1 (stereo not shown) | 8.57
82 | CCN(CC)S(=O)(=O)c1ccc(N2CCOCC2)c(NC(=O)c2ccc(F)cc2)c1 | -72.3
83 | N/C(Cc1ccc([N+](=O)[O-])cc1)=N\OC(=O)Cc1ccc(Cl)cc1 | -4.39
84 | O=C(/N=C1\NC(=O)C(F)(C(F)(F)F)S1)NC1CCCCC1 (stereo not shown) | 13
85 | O=C(COC(=O)C1C2CC3OC(=O)C1C3C2)Nc1ccc(F)cc1 (stereo not shown) | 13.2
